The source of these data is ChEMBL document CHEMBL1961873, “Compounds: GSK PKIS; Assays: Nanosyn kinase panel” (2012).

The term inhibition denotes the relative decrease from the control value, in per cent.

For experiment [1], the target named is Fibroblast growth factor receptor 4 (Homo sapiens) (UniProt P22455). Particulars: at 1 µM.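 Further: reported figure is the averaged percent inhibition of FGFR4, from the GSK PKIS kinase screening panel.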
The target in experiment [2] is Tyrosine-protein kinase Fgr (Homo sapiens) (UniProt P09769). Particulars: at 0.1 µM.
For experiment [3] the target is unchanged. As to conditions: at 1 µM.
In experiment [4] the target is Vascular endothelial growth factor receptor 1 (Homo sapiens) (UniProt P17948). As to conditions: at 0.1 µM.
Experiment [5] has the same target. As to conditions: at 1 µM.
Experiment [6] has as its target Receptor-type tyrosine-protein kinase FLT3 (Homo sapiens) (UniProt P36888). Particulars: at 0.1 µM.
Experiment [7] shares this target. Particulars: at 1 µM.
The test system of experiment [8] is T1, Receptor-type tyrosine-protein kinase FLT3 (Homo sapiens), P36888 [D835Y].
T1 sequence (whole entry): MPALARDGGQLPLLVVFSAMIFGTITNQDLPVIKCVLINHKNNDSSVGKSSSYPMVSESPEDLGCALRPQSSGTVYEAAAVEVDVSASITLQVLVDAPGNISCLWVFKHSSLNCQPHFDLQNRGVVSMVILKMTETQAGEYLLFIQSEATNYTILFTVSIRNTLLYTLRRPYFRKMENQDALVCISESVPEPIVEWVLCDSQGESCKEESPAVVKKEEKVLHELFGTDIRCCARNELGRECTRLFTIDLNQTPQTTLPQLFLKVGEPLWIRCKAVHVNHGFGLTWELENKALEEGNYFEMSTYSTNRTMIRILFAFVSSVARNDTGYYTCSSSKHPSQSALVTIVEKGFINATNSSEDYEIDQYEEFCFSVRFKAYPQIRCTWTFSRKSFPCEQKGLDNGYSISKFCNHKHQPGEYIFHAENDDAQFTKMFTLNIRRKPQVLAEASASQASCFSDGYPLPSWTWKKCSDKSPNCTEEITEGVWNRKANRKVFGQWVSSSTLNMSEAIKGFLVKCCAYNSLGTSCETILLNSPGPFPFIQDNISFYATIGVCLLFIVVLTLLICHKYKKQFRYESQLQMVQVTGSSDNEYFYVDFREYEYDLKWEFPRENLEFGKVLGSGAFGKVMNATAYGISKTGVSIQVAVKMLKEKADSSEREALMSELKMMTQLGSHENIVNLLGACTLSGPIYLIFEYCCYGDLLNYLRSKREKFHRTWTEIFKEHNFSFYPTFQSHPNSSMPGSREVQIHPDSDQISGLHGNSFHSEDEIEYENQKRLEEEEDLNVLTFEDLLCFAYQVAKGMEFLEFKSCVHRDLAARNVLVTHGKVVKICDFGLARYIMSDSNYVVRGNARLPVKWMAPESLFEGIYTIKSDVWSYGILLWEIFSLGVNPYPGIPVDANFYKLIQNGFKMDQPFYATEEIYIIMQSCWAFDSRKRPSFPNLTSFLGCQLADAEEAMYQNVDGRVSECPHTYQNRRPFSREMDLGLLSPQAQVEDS
As to conditions: at 0.1 µM.

Experiment [9] addresses Non-receptor tyrosine-protein kinase TYK2 (Homo sapiens) (UniProt P29597). Particulars: at 1 µM.
Experiment [10] deals with T2, Tyrosine-protein kinase receptor TYRO3 (Homo sapiens) (UniProt Q06418).
T2 sequence (whole entry): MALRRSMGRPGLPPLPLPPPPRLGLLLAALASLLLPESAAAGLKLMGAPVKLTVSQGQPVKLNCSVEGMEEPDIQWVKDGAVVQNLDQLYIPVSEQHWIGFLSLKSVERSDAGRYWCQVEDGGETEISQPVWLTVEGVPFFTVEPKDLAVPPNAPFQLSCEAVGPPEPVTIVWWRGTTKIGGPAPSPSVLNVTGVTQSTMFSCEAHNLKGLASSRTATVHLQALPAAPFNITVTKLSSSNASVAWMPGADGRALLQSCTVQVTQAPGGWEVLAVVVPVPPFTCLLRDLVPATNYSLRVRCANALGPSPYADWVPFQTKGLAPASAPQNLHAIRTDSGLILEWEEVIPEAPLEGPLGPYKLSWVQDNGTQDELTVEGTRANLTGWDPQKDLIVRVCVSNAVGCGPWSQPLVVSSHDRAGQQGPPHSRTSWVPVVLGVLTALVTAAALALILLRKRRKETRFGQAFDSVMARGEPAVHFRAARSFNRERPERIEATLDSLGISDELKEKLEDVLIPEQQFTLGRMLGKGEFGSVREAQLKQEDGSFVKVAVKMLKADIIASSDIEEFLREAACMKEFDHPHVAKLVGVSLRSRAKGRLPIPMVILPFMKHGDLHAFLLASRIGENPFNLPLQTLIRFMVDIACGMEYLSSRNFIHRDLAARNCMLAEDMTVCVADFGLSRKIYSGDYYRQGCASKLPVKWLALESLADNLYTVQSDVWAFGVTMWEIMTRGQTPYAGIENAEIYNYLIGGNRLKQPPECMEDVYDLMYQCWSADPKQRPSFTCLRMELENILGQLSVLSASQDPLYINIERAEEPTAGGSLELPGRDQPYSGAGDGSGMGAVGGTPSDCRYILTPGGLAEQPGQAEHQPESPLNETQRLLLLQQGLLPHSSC
As to conditions: at 0.1 µM.

Experiment [11] addresses T2, Tyrosine-protein kinase receptor TYRO3 (Homo sapiens). Particulars: at 1 µM.
The target in experiment [12] is Tyrosine-protein kinase Yes (Homo sapiens) (UniProt P07947). Particulars: at 0.1 µM.
Experiment [13] shares this target. Particulars: at 1 µM.
For experiment [14], the target named is T3, Tyrosine-protein kinase ZAP-70 (Homo sapiens) (UniProt P43403).
T3 sequence (whole entry): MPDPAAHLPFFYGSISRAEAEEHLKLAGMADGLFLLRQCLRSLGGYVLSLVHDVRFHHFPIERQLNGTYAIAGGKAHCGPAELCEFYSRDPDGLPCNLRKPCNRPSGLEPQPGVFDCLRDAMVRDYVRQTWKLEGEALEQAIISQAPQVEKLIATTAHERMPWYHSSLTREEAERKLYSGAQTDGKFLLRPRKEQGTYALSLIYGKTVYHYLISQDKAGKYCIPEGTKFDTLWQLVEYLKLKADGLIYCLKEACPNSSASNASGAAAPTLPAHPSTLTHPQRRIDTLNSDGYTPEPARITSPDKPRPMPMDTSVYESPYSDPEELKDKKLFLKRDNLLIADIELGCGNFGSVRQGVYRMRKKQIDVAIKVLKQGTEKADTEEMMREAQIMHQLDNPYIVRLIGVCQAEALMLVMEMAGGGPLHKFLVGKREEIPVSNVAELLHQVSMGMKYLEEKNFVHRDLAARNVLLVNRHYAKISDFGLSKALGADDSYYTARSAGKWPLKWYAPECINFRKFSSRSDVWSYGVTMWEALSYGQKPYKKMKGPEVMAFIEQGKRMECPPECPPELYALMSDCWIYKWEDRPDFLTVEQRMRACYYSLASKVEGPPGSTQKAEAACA
As to conditions: at 1 µM.

The target of experiment [15] is Serine/threonine-protein kinase B-raf (Homo sapiens) (UniProt P15056). As to conditions: at 0.1 µM.
For experiment [16] the target is unchanged. Particulars: at 1 µM.
Experiment [17] deals with Serine/threonine-protein kinase B-raf (Homo sapiens), P15056 [V600E]. As to conditions: at 0.1 µM.
Experiment [18] has the same test system. As to conditions: at 1 µM.
In experiment [19] the target is RAF proto-oncogene serine/threonine-protein kinase (Homo sapiens) (UniProt P04049). Particulars: at 0.1 µM.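 Further: values are mean CRAF kinase inhibition from profiling of the GSK Published Kinase Inhibitor Set.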
Experiment [20] deals with T3, Tyrosine-protein kinase ZAP-70 (Homo sapiens). Particulars: at 0.1 µM.

Sequence of Fibroblast growth factor receptor 4 (Homo sapiens) (P22455 22-802 limits assumed): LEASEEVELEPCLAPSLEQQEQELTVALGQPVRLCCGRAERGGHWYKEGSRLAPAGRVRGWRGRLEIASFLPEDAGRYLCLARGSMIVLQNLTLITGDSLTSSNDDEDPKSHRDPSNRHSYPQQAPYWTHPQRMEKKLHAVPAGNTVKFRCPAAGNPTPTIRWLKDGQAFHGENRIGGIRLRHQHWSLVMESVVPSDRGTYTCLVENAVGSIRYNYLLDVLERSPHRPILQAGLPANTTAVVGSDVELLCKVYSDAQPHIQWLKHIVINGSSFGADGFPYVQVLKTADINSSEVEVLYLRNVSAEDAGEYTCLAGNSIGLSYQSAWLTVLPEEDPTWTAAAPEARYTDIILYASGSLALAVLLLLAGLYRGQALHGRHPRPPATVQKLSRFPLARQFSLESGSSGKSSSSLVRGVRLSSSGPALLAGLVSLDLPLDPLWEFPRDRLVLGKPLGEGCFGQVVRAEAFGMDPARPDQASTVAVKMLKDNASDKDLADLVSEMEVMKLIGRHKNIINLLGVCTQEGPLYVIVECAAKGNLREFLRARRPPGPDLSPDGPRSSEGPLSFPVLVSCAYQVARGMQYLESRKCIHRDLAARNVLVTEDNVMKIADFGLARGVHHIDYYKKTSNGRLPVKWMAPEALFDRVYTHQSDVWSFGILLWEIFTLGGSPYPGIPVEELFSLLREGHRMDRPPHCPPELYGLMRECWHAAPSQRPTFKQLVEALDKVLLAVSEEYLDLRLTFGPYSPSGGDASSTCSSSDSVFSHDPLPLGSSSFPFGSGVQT
Sequence of Non-receptor tyrosine-protein kinase TYK2 (Homo sapiens) (P29597 whole entry): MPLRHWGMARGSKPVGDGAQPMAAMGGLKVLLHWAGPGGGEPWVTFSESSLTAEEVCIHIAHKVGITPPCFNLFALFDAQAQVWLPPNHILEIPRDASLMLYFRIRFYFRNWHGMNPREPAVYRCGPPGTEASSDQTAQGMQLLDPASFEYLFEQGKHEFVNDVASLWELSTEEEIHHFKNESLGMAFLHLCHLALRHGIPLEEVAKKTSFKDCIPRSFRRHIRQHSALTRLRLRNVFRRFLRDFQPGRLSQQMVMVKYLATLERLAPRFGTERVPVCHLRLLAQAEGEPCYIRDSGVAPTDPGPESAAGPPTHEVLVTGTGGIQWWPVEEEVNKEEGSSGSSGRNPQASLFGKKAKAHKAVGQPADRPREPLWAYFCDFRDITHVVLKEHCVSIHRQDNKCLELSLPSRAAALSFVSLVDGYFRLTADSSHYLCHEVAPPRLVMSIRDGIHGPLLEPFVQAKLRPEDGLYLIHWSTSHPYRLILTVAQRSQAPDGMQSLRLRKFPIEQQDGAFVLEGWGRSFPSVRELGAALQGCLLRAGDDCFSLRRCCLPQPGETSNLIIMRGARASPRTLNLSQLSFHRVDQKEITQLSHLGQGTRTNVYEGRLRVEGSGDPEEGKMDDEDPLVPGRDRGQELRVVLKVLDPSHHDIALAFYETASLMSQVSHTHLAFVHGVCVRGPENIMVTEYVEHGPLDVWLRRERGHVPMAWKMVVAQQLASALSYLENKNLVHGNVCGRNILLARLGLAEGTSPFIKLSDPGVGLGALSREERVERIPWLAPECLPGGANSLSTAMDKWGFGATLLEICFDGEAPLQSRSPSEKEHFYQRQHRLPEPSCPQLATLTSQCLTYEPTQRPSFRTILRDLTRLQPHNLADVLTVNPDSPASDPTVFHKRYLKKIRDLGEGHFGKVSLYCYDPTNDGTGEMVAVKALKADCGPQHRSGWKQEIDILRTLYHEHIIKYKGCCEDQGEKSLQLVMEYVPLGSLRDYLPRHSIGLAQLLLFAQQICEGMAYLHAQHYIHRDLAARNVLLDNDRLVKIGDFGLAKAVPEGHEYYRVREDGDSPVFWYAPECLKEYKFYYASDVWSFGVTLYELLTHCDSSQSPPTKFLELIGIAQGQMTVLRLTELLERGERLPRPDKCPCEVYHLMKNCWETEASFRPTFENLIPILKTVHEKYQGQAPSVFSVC
Sequence of Tyrosine-protein kinase Yes (Homo sapiens) (P07947 2-543 limits assumed): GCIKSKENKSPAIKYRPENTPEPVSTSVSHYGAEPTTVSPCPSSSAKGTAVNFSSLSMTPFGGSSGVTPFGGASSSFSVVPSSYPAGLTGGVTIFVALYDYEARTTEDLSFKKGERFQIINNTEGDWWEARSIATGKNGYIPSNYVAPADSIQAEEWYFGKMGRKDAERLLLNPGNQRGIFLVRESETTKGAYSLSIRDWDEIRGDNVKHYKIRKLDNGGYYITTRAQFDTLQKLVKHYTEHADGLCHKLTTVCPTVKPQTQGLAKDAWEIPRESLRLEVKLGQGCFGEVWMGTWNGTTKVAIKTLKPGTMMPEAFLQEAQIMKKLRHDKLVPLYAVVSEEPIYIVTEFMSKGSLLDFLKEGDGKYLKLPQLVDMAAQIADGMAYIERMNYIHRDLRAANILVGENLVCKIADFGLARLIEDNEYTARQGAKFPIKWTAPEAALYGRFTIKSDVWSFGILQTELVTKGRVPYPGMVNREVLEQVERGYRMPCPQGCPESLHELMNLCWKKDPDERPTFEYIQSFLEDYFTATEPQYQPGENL
Sequence of RAF proto-oncogene serine/threonine-protein kinase (Homo sapiens) (P04049 whole entry): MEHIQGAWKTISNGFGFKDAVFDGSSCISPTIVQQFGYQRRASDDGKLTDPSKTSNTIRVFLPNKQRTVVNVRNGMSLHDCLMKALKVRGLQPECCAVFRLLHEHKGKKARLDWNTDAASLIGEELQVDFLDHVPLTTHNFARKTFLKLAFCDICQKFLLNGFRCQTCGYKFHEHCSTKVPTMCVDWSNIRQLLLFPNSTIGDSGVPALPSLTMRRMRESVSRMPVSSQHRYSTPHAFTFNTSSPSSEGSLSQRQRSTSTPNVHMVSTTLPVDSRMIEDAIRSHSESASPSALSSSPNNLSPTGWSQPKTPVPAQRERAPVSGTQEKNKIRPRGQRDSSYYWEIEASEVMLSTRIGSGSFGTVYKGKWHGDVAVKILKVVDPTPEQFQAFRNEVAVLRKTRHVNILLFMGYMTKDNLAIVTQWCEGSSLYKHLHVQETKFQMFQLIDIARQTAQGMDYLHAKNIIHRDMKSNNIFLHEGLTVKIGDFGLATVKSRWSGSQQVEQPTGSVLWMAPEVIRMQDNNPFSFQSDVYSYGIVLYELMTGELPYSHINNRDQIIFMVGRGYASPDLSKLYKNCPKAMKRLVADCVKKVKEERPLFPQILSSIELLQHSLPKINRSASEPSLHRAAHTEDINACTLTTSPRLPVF
Sequence of Tyrosine-protein kinase Fgr (Homo sapiens) (P09769 2-529 limits assumed): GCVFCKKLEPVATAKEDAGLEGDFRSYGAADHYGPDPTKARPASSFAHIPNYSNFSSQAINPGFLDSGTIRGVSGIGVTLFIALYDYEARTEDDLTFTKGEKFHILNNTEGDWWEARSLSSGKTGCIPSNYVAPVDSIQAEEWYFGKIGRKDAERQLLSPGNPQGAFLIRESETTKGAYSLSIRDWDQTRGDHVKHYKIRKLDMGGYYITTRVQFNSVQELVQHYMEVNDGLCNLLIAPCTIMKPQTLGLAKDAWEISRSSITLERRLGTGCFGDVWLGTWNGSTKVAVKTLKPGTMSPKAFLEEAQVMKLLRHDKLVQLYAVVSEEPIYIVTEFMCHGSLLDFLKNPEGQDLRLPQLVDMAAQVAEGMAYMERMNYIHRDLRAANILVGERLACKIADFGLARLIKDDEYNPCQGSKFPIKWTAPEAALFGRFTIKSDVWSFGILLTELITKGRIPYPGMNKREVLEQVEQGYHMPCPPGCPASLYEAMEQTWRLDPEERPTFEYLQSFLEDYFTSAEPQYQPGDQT
Sequence of Serine/threonine-protein kinase B-raf (Homo sapiens), P15056 [V600E] (P15056 whole entry V600E): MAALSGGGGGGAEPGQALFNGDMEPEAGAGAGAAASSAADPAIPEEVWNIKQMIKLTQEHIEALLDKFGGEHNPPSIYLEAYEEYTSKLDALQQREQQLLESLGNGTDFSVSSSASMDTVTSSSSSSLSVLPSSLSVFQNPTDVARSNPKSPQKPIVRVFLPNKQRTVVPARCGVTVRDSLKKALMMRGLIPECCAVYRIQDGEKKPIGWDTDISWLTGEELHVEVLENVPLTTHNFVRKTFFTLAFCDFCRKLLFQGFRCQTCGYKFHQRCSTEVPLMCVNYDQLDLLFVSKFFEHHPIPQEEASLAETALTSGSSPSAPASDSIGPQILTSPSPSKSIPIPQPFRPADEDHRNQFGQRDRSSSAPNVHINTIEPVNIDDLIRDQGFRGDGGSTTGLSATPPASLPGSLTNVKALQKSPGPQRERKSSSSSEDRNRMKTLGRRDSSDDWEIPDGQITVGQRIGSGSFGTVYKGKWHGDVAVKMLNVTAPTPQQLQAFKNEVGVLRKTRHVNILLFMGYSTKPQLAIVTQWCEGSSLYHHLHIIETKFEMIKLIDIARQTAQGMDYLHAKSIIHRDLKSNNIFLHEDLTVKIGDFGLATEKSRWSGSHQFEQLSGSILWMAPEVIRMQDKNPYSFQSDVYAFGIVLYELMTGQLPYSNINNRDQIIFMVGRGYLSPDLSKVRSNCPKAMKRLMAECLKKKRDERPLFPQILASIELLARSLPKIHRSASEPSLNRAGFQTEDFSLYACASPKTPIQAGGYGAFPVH
Sequence of Serine/threonine-protein kinase B-raf (Homo sapiens) (P15056 whole entry): as the sequence (P15056 whole entry V600E) above, with E600V counted along it

Turning to `Cc1nnc(-c2ccc(C)c(-c3ccc(C(=O)NCc4ccc(Cl)cc4)cc3)c2)o1`, the inhibition in [1] is -3.75%; in experiment [2] it was 4.76%; in experiment [3], 1.82%; in experiment [4] it was 2.48%; in experiment [5], 2.52%; in [6], 2.13%. For the same compound, the inhibition was 0.77% in [7]; 2.22% in experiment [8]; -3.78% in [9]; 2.85% in [10]; 3.57% in experiment [11]; 2.58% in experiment [12]. The inhibition in experiment [13] was 5.29%; in [14], -3.27%; in [15] it was 5.55%; in experiment [16], 4.07%; in experiment [17], 6.27%; in [18], 3.85%. Also, the inhibition in experiment [19] was found to be 8.41%.

On to `COc1ccc2cc(-c3c(-c4ccncc4)nc(-c4ccc(S(C)(=O)=O)cc4C)n3C)ccc2c1`, for which the inhibition in [1] was found to be 2.96%; in experiment [2], 3.77%; in [3], 4.62%; in experiment [4] it was 0.91%; in experiment [5] it was 2.09%; in [6], 1.65%. Moreover, the inhibition in experiment [7] was 1%; in experiment [8], -1.54%; in experiment [9] it was -1.13%; in experiment [10], 2.19%; in experiment [11] it was 5.53%; in experiment [12], 3.64%. The inhibition was 20.9% in experiment [13]; -0.34% in experiment [20]; 0.82% in [14]; 6.36% in experiment [15]; 6.36% in experiment [16]; 6.6% in experiment [17]. Moreover, the inhibition in experiment [18] is 5.85%; in [19], 5.5%.

For `NS(=O)(=O)c1ccc(Nc2cc(-c3ccc(O)c(F)c3)n[nH]2)cc1`, the inhibition in experiment [1] is 0.53%; in experiment [2], 0.78%; in [3], 13.7%; in experiment [4], 2.34%; in [5], 14.3%; in experiment [6], 33.7%. Further, the inhibition in experiment [7] was 79.4%; in experiment [8] it was 5.5%; in [9], 5.71%; in experiment [10], 8.31%; in [11], 52.3%; in experiment [12], -3.77%. Moreover, the inhibition in experiment [13] was 11.7%; in experiment [15], -4.38%; in experiment [16], -2.42%; in [17], -4.83%; in experiment [18], -3.52%; in [19] it was -4.11%.

`COc1ccc2ncn(-c3cc(O[C@H](C)c4ccccc4Cl)c(C(N)=O)s3)c2c1`: the inhibition in experiment [1] was -2.23%; in experiment [2] it was 2.3%; in experiment [3], 3.06%; in experiment [4], 0.27%; in experiment [5], 3.7%; in [6] it was -1.31%. In addition, the inhibition is 4.52% in experiment [7]; 2.46% in experiment [8]; -5.78% in [9]; 3.88% in experiment [10]; 3.45% in experiment [11]; 1.1% in experiment [12]. The inhibition is 0.5% in [13]; -4.58% in experiment [20]; 0.58% in experiment [14]; 5.68% in [15]; 4.96% in [16]; 3.17% in [17]. Moreover, the inhibition was found to be 3.29% in [18] and 0.5% in experiment [19].

With `NC(=O)c1cc(-c2ccncc2)cc(-c2ccccc2)c1N`, the inhibition was 1.49% in experiment [1]; 6.05% in experiment [2]; 27% in experiment [3]; 1.74% in experiment [4]; 5.65% in experiment [5]; -1.2% in experiment [6]. In addition, the inhibition in experiment [7] is 4.55%; in experiment [8], -0.35%; in experiment [9], -2.55%; in experiment [10], 2.62%; in experiment [11], 3.61%; in experiment [12] it was 7.5%. Besides, the inhibition in experiment [13] came out at 36%; in experiment [20], 4.11%; in experiment [14], 29%; in experiment [15] it was 8.42%; in [16] it was 8.98%; in experiment [17], 8.18%. The inhibition is 8.65% in experiment [18] and 1.06% in experiment [19].

As for `CCc1ccc(Oc2nccc(-c3c(-c4ccc(F)cc4)ncn3C3CCNCC3)n2)cc1`, the inhibition turned out to be 1.42% in experiment [1]; 2.39% in experiment [2]; 6.95% in experiment [3]; 2.69% in [4]; 3.25% in [5]; 5.16% in [6]. In addition, the inhibition in experiment [7] is 5.11%; in [8], -2.28%; in experiment [9], -1.9%; in [10], 1.15%; in [11], 1.06%; in [12], 4.27%. Moreover, the inhibition in [13] was 7.31%; in experiment [20], -0.22%; in experiment [14] it was -4.21%; in [15] it was 4.48%; in experiment [16], 10.2%; in experiment [17] it was 4.23%. Besides, the inhibition in experiment [18] came to 8.72%; in experiment [19] it was 1.49%.

For the compound `COc1ccc(C2=C(N3CCc4ccccc43)C(=O)NC2=O)cc1`, the inhibition in experiment [1] came out at 1.06%; in [2], 5.11%; in experiment [3], 3.99%; in experiment [4] it was 1.27%; in experiment [5], 2.89%; in experiment [6], 3.27%. Moreover, the inhibition in experiment [7] is 2.59%; in experiment [8] it was 5.76%; in experiment [9], -5.5%; in [10], 4.63%; in experiment [11], 3.41%; in experiment [12], 4.87%. The inhibition in experiment [13] is 5.12%; in experiment [20], 3.72%; in experiment [14], -0.45%; in experiment [15] it was 5.73%; in experiment [16], 7.39%; in [17], 6.3%. Moreover, the inhibition is 4.71% in experiment [18] and -3.24% in experiment [19].
